Experiment [1] can be described thus: Nuclear factor erythroid 2-related factor 2/antioxidant responsive element (Nrf2/ARE) small molecule agonists: qHTS cell viability counter screen in human keratinocytes (AID 1919968; active means well fitted curve in the direction sought with a large enough effect in the repeat runs; an effect the other way counts as inactive or inconclusive; further: nearly all actives have a fitted effect of over 55% in size). The gist of the method:
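Viability counter-screen: KeratinoSens reporter cells, DMSO-delivered compounds, 23 h at 37 C, CellTiter-Fluor fluorescence.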
A general note: Quantitative high-throughput screening tests each substance at several concentrations.

The nature of experiment [2]: Nuclear factor erythroid 2-related factor 2/antioxidant responsive element (Nrf2/ARE) small molecule agonists: luciferase reporter gene qHTS assay in human keratinocytes (AID 1919969). Further: nearly all actives have a fitted effect of over 35% in size. On the technique in general: In a reporter assay the amount or activity of a reporter protein is the signal.
The target of experiment [3] is Gonadotropin-releasing hormone receptor (Homo sapiens) (UniProt P30968). Nature of the experiment: Human gonadotropin-releasing hormone receptor (GnRHR) small molecule agonists, calcium flux assay in GnRHR-HEK293 cells (AID 1920063). Further: nearly all actives have a fitted effect of over 35% in size. The essentials: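 Tox21-format agonist screen using human GnRHR-expressing HEK293 cells and a fluorescent calcium dye; kinetic 3-min fluorescence reading after compound addition, 15-point concentration series run in triplicate.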
Chain of Gonadotropin-releasing hormone receptor (Homo sapiens) (P30968 whole entry, looked up): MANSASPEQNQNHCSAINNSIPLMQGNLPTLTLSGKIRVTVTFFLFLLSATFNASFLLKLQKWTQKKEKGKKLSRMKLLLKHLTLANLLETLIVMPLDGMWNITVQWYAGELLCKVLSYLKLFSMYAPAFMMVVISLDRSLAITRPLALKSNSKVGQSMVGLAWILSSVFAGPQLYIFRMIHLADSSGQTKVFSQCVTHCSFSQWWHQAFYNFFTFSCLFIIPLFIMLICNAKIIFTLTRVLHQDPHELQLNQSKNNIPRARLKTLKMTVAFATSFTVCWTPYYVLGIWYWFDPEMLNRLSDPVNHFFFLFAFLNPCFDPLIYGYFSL
Background: Calcium assays in cells follow changes in intracellular calcium, usually with a dye or a luminescent sensor.

The target in experiment [4] is KiSS-1 receptor (Homo sapiens) (UniProt Q969F8). Nature of the experiment: Human kisspeptin (KISS1R) small molecule agonists, calcium flux assay in KISS1R-HEK293 cells (AID 1920064; active means well fitted curve in the direction sought with a large enough effect in the repeat runs; an effect the other way counts as inactive or inconclusive). The essentials: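 Intracellular calcium mobilization in KISS1R-HEK293 cells was recorded by fluorescence (Ex/Em 480/540) for 3 min following compound addition to cells pre-loaded 1 h with calcium dye.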
Chain of KiSS-1 receptor (Homo sapiens) (Q969F8 whole entry, looked up): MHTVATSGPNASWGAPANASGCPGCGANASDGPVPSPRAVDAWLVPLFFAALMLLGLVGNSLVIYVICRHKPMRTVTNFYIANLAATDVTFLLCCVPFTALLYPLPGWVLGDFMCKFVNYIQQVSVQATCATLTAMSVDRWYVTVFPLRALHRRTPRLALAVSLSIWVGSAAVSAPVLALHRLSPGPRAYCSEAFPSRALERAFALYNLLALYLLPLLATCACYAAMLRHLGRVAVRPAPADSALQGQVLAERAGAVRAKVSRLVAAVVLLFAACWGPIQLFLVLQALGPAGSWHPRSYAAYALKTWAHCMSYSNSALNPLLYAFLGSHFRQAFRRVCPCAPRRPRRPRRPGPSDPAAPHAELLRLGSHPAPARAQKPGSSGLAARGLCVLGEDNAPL

A short description of experiment [5]: G protein-coupled receptor (GPCR) small molecule agonists, calcium flux assay: HEK293 wild type cell line counter screen (AID 1920065). The essentials: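 In this agonist-mode screen, ATP is the positive control and DMSO the vehicle. Cells grow 18 h before a 1 h dye incubation at 37 C; signal is taken at Ex/Em 480/540 over 3 min.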
Experiment [6] is described as follows: p53 small molecule agonists, cell-based qHTS assay with human liver microsomes (AID 1963577).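 Further: p53 response element beta-lactamase reporter cells with liver microsomes plus NADPH.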 The gist of the method:
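Reporter activation was measured by LiveBLAzer fluorescence intensity in p53RE-bla cells, which had been exposed to compounds for 16 h at 37 C alongside 0.5 mg/mL human liver microsomes and 0.5 mg/mL NADPH (final concentrations).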

A short description of experiment [7]: p53 small molecule agonists, cell-based qHTS assay with rat liver microsomes (AID 1963578). The essentials: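 Compound in DMSO added to p53RE-bla cells 5 h post-plating; rat microsomes/NADPH 0.5 mg/mL final; 16 h, 37 C; LiveBLAzer 2 h RT.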
Experiment [8] in a line: p53 small molecule agonists, cell-based qHTS assay with human liver microsomes: qHTS cell viability counter screen (AID 1963579). Further: nearly all actives have a fitted effect of over 45% in size. The gist of the method: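 HLM-supplemented (0.5 mg/mL final) and NADPH-supplemented (0.5 mg/mL final) p53RE-bla cultures, 4,000 cells per well, were dosed with compounds in DMSO for 16 h at 37 C; luminescent ATP detection (CellTiter-Glo, 30 min, room temperature) quantified surviving cells.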

Experiment [9] can be described thus: p53 small molecule agonists, cell-based qHTS assay with rat liver microsomes: qHTS cell viability counter screen (AID 1963580). Further: nearly all actives have a fitted effect of over 45% in size. The essentials: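 p53RE-bla HCT-116 cells (4,000/well) rested 5 h at 37 C, then given Tox21 compounds in DMSO with rat liver microsomes (0.5 mg/mL final) plus NADPH (0.5 mg/mL final) for 16 h at 37 C. Viability read by CellTiter-Glo luminescence after 30 min at room temperature.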

A short description of experiment [10]: p53 small molecule agonists, cell-based qHTS assay: qHTS cell viability counter screen (AID 1963581). Further: nearly all actives have a fitted effect of over 45% in size. The gist of the method:
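Compounds are pinned onto HCT-116 p53RE-bla cells and left 16 h at 37 C. Following the reporter FRET read, ATP is quantified by CellTiter-Glo luminescence after 30 min at room temperature.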

A short description of experiment [11]: p53 small molecule agonists, cell-based qHTS assay (AID 1963582; active means well fitted activation curve with a large enough effect in the signal ratio in the repeat runs, not every such curve was filed as active; the % refers to the signal ratio). The essentials: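 Agonist activity was scored from beta-lactamase FRET fluorescence in p53RE-bla cells treated 16 h at 37 C with compounds in DMSO, substrate incubation being 2 h at room temperature.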
The target of experiment [12] is 5-hydroxytryptamine receptor 2A (Homo sapiens) (UniProt P28223). Put plainly: 5-hydroxytryptamine receptor 2A (HTR2A) small molecule antagonists, cell-based qHTS assay (AID 1963586). Further: nearly all actives have a fitted effect of over 45% in size. The gist of the method:
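Antagonist-mode intracellular calcium assay: DOI (4 nM) added after 5 min compound pre-incubation at room temperature to dye-loaded HTR2A-CHO cells. Fluorescence followed for 3 min, sampled every second.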

For experiment [13] the target is unchanged. Nature of the experiment: 5-hydroxytryptamine receptor 2A (HTR2A) small molecule agonists, cell-based qHTS assay (AID 1963587). Further: nearly all actives have a fitted effect of over 30% in size. The essentials: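 HTR2A-CHO cells, plated 18 h at 37 C/5% CO2, dye-loaded 1 h at 37 C; compounds in DMSO added by pin tool (agonist mode). Intracellular calcium flux read as kinetic fluorescence on FDSS over 2 min at 1 s intervals.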

Experiment [14] concerns the target Muscarinic acetylcholine receptor M1 (Homo sapiens) (UniProt P11229). Put plainly: Cholinergic receptor muscarinic 1 (CHRM1) small molecule antagonists, cell-based qHTS assay (AID 1963588). Further: nearly all actives have a fitted effect of over 40% in size. Further: potency means the concentration at half of the fitted maximal effect. The essentials: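 CHRM1-CHO calcium-flux assay, antagonist mode. Cells were seeded 18 h, dye-loaded 1 h at 37 C and given compound for 5 min at RT, then acetylcholine was added at 50nM. FDSS fluorescence was read 3 min; 15 concentrations, three runs.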

Experiment [15] has the same target. Nature of the experiment: Cholinergic receptor muscarinic 1 (CHRM1) small molecule agonists, cell-based qHTS assay (AID 1963589). Further: nearly all actives have a fitted effect of over 35% in size. The essentials:
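Stable CHRM1-CHO cells (human receptor) were incubated 18 h, dye-loaded for 1 h at 37 C and exposed to test compounds for agonist activity, with calcium-dependent fluorescence followed kinetically.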

The nature of experiment [16]: cAMP Responsive Elements (CRE) small molecule antagonists, cell-based qHTS assay (AID 1963591; active means well fitted inhibition curve with a large enough effect in the signal ratio in the repeat runs, not every such curve was filed as active; the % refers to the signal ratio). The gist of the method: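 qHTS in CRE-bla HEK 293T cells: compound in DMSO, then 0.25 uM NKH477 (final), 3 h at 37 °C/5% CO2; beta-lactamase FRET read-out after 2 h substrate incubation.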
Experiment [17] addresses Beta-2 adrenergic receptor (Homo sapiens) (UniProt P07550). Put plainly: Adrenergic beta2 receptor (ADRB2) small molecule antagonists, cell-based qHTS assay (AID 1963592). Further: series mostly up to about 92 µM; nearly all actives have a fitted effect of over 50% in size. The essentials:
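Cells (CHO, stable ADRB2 overexpression) incubated 18-20hr at 37C; compounds added from DMSO; agonist mix (1nM isoproterenol, 100uM IBMX, 25uM Ro-20-1724) added; 0.5hr RT; d2-cAMP and anti-cAMP-cryptate added; 1hr RT; 665/615 nm read.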

The target of experiment [18] is D(2) dopamine receptor (Homo sapiens) (UniProt P14416). Nature of the experiment: Dopamine D2 receptor (DRD2) small molecule agonists, cell-based qHTS assay (AID 1963594). Further: nearly all actives have a fitted effect of over 35% in size. The essentials:
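HEK293 cells stably expressing DRD2 were cultured 24 h at 37 C, then given Ro20-1724 (0.1 mM final) and compounds for 10 min at room temperature. NKH477 (200nM) was then added for 30 min. cAMP was read by HTRF.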

Experiment [19] shares this target. Put plainly: Dopamine D2 receptor (DRD2) small molecule antagonists, cell-based qHTS assay (AID 1963595; active means well fitted inhibition curve with a large enough effect in the signal ratio in the repeat runs, with a control signal flat; the % refers to the signal ratio). The gist of the method:
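Human DRD2 antagonist qHTS measuring cAMP by HTRF. The cells are exposed to compound for 10 min, then to NKH477 (200 nM) and quinpirole (12 nM) for 30 min at RT, with Ro20-1724 (0.1 mM) present throughout.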

Experiment [20] in a line: cAMP Responsive Elements (CRE) small molecule agonists, cell-based qHTS assay (AID 1963590). The gist of the method:
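FRET-based beta-lactamase readout (LiveBLAzer B/G, 2 h RT) quantified CRE activation in HEK 293T CRE-bla cells after 3 h treatment with DMSO-dissolved compounds.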

Values without a mark were called inactive. Records with an inconclusive call do not appear. Active and inactive are the calls of the source. Unless noted, the call rests on the fitted dose curve.
On the % scale 0 is the no-effect control and ±100 the full control effect.

Chain of Muscarinic acetylcholine receptor M1 (Homo sapiens) (P11229 whole entry, looked up): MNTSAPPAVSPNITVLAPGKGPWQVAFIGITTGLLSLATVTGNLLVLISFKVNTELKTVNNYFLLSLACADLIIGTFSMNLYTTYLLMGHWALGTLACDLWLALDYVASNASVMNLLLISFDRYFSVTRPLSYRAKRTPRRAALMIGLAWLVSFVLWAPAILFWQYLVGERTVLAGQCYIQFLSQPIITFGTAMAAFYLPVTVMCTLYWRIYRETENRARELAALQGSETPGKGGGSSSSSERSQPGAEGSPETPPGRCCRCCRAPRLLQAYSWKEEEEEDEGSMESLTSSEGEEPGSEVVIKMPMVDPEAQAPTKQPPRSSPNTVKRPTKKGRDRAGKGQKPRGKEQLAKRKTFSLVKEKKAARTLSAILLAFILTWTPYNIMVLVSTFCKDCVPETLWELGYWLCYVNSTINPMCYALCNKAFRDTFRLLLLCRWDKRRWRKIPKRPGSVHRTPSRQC
Chain of 5-hydroxytryptamine receptor 2A (Homo sapiens) (P28223 whole entry, looked up): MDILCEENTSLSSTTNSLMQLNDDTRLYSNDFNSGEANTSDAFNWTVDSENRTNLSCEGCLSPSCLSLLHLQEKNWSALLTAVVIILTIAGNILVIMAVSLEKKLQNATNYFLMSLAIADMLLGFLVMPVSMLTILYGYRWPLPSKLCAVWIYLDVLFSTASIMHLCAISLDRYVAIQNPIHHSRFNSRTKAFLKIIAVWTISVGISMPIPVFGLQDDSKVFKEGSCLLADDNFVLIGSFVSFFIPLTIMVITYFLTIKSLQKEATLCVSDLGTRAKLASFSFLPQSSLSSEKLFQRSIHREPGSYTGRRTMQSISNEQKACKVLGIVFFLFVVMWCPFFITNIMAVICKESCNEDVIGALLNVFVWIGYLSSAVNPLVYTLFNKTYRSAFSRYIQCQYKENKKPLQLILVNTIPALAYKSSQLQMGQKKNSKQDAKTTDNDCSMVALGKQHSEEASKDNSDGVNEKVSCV
Chain of D(2) dopamine receptor (Homo sapiens) (P14416 whole entry, looked up): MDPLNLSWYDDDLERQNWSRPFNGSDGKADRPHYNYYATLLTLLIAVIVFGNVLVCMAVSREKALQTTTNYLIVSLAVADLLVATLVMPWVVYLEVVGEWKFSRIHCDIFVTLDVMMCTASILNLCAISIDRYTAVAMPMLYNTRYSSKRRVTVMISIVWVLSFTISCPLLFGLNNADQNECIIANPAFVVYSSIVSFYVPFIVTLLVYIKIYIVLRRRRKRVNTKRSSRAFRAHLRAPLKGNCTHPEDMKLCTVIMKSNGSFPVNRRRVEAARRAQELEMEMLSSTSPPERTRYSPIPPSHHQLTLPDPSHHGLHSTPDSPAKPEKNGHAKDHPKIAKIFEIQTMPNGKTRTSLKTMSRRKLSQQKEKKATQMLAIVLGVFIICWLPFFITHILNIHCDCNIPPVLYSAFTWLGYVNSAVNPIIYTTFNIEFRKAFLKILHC
Chain of Beta-2 adrenergic receptor (Homo sapiens) (P07550 whole entry, looked up): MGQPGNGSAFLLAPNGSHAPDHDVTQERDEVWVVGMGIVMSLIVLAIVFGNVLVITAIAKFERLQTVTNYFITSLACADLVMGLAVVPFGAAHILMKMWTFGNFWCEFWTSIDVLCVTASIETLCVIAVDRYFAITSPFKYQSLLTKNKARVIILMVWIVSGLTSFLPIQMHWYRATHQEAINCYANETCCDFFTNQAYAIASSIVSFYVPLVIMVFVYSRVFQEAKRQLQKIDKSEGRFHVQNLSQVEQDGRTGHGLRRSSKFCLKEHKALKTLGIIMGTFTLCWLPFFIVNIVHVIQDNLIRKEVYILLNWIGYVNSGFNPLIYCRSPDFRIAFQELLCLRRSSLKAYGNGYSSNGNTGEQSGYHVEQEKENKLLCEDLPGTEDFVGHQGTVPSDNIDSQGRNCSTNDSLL

For `COc1cc(C(C)C)ccc1C`, the activity change, negative = cytotoxicity in experiment [1] is 2.71% [at 19 µM]; in experiment [8], -0.449% [at 13.5 µM]; in experiment [9], 0.485% [at 13.5 µM]; in experiment [10], -2.99% [at 13.5 µM]. Further, the activity, positive = activation in experiment [2] is 17.4% [at 19 µM]. Moreover, the activity change in experiment [3] is 0.369% [at 11.8 µM, stronger effect = higher value]. Also, the activation was 3.09% [at 15.8 µM] in experiment [4]; -0.338% [at 11.8 µM] in experiment [5]; -9.12% [at 13.5 µM] in experiment [6]; 0.156% [at 13.6 µM] in [7]; -3.2% [at 13.5 µM] in experiment [11]; 0.168% [at 15.9 µM] in [13]. Besides, the activation in experiment [15] was -0.0401% [at 15.8 µM]; in [18], -1.89% [at 19 µM]. The figures for the activity, negative = inhibition in experiment [12] and in experiment [14] were -13.4% [at 12.7 µM] and 8.74% [at 12.6 µM], respectively. Besides, the activity change, negative = inhibition in experiment [16] was -0.604% [at 18.9 µM]; in [17] it was -2.77% [at 19 µM]; in experiment [19], 15.4% [at 18.9 µM].

For the compound `CC(C)SCc1ccco1`, the Potency result in experiment [1], in experiment [2], in experiment [3], in experiment [6], in experiment [7] and in experiment [8] was “inactive” in each case. The Potency entry in experiment [9], in [10], in [11], in experiment [12], in [13] and in experiment [14] was “inactive” throughout. In addition, the Potency result in [15], in experiment [20] and in [19] was “inactive” in each case. The result in [4] and in experiment [5] was inactive.

Turning to `O=C(O)Cc1c(Cl)ccc(Cl)c1Cl`, the Potency result in experiment [1], in [2], in experiment [3], in experiment [6], in experiment [7] and in experiment [8] was “inactive” in each case. Besides, the Potency entry in experiment [9], in [10], in experiment [11], in experiment [12], in experiment [13] and in [14] was “inactive” in each case. Besides, the Potency result in [15], in experiment [17], in [18] and in experiment [19] was “inactive” in each case. In addition, the outcome in experiment [4] and in [5] was inactive.

On to `CCCC(=O)C(CC)Sc1ccoc1C` (stereo unspecified), for which the Potency entry in experiment [1], in [2], in [3], in experiment [6], in [7] and in [8] was “inactive” each time. Moreover, the Potency result in [9], in experiment [10], in [11], in experiment [12], in [13] and in experiment [14] was “inactive” throughout. Further, the Potency entry in [15], in experiment [20], in experiment [17], in [18] and in experiment [19] was “inactive” in each case. Further, the outcome in [4] and in [5] was inactive.

Turning to `C=C[Si](C)(C)O[Si](C)(C)C=C`, the Potency result in experiment [1], in [2], in experiment [3], in experiment [6], in experiment [7] and in [8] was “inactive” in each case. Also, the Potency result in [9], in [10], in [11], in experiment [12], in experiment [13] and in [14] was “inactive” each time. In addition, the Potency result in [15], in [16], in [17], in experiment [18] and in experiment [19] was “inactive” in each case. The result in experiment [4] and in [5] was inactive.

Regarding `CO/N=C(\C(=O)N[C@@H]1C(=O)N2C(C(=O)O)=C(CSc3nc(=O)c(O)nn3C)CS[C@H]12)c1csc(N)n1`, the Potency result in experiment [1], in experiment [2], in experiment [3], in experiment [6], in experiment [7] and in [8] was “inactive” each time. The Potency entry in experiment [9], in experiment [10], in [11], in experiment [12], in experiment [13] and in experiment [15] was “inactive” throughout. In addition, the Potency entry in experiment [16], in experiment [17], in experiment [18] and in experiment [19] was “inactive” in each case. The outcome in [4] and in experiment [5] was inactive. In addition, the Potency in [14] is 516 nM (active).
